Results filed as inconclusive are left out. Entries that show only a call come without a potency. Activity calls are given as the source filed them. Calls come from the whole dose curve; as a rule, active = well fitted inhibition curve with a large enough effect; inconclusive = small, poorly fitted or top-dose-only effect; inactive = flat fitted curve, though single readings scatter.
Potency is the fitted concentration of half-maximal effect.

The test system of the first test is NIH3T3. Kind of test: qHTS assay to identify novel small-molecules to repurpose for Merkel cell carcinoma treatment (AID 1296009). Note: nearly all actives have a fitted effect of over 60% in size. The settings on record: MCC and control cell lines, CellTiter-Glo viability, 72 h; series mostly up to 44.8 µM. In short, it runs like this:
(§1)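 qHTS format: cells treated with library compounds in DMSO across 8 (NPC) or 11 (MIPE) concentrations. Readout after 72 hr at 37 degree celsius was CellTiter-Glo luminescence.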
`O=C1C(c2c(O)[nH]c3ccccc23)=Nc2ccccc21`: the Potency result was “inactive”.

Consider `COc1cc(Nc2nc3ccccc3nc2NS(=O)(=O)c2ccc(NC(=O)c3ccc(C)c(OC)c3)cc2)cc(OC)c1`, for which the Potency result is “inactive”.

For `COc1ccnc(CS(=O)c2nc3ccc(OC(F)F)cc3[nH]2)c1OC` (stereo unspecified), the Potency entry was “inactive”.

In the case of `CCOC(=O)[C@H](CCc1ccccc1)N[C@@H](C)C(=O)N1CCCC1C(=O)O` (stereo partly specified), the Potency result is “inactive”.

Turning to `Cc1ccccc1-n1c(Cn2nc(-c3cccc(O)c3)c3c(N)ncnc32)nc2cccc(C)c2c1=O`, the Potency result was “inactive”.

Consider `COc1nc(C)cnc1NS(=O)(=O)c1cccnc1-c1ccc(-c2nnco2)cc1`, for which the Potency result was “inactive”.

Take `O=C(c1ccc(C(=O)N2CCC(N3CCCC3)CC2)c(Nc2ccccc2)c1)N1CCC(N2CCCC2)CC1`: the Potency entry is “inactive”.

In the case of `CC(=O)N1CCN(c2ccc(OCc3nn(C)c(C)c3-c3cccc4c(CCCOc5cc(C)c(Cl)c(C)c5)c(C(=O)O)n(Cc5cccnc5)c34)cc2)CC1`, the Potency result was “inactive”.

Take `c1ccc(CNc2nc(N3CCOc4ccccc43)nc3c2CCCC3)cc1`: the Potency result was “inactive”.

`Cn1c(=O)c(-c2c(Cl)cccc2Cl)cc2cnc(Nc3cccc(C(=O)O)c3)nc21`: the Potency entry was “inactive”.

As to `COc1ccc(CCC(=O)Nc2nc3ccc(Cl)cc3s2)cc1OC`, the Potency entry is “inactive”.

For the compound `Cc1cc2c(cc1C1(c3ccc(C(=O)O)cn3)CC1)C(C)(C)CCC2(C)C`, the Potency result was “inactive”.

Take `COc1cc2ncnc(Nc3cc(Br)c(O)c(Br)c3)c2cc1OC`: the Potency entry was “inactive”.

For `C[C@@]1(c2cc(-c3cncnc3)c(F)cc2F)CCSC(N)=N1`, the Potency entry is “inactive”.

For `COc1ccc(-c2cc(=O)c3c(O)cc(O[C@@H]4O[C@H](CO[C@@H]5O[C@@H](C)[C@H](O)[C@@H](O)[C@@H]5O)[C@@H](O)[C@H](O)[C@@H]4O)cc3o2)cc1O`, the Potency entry is “inactive”.

For the compound `COC(=O)N1CCN(Cc2cccc(NC(=O)Nc3ccc(C)nc3)c2F)CC1`, the Potency result was “inactive”.

With `Cc1cnc(-c2cc(N3CCN(C(=O)CCS(C)(=O)=O)CC3)ncc2Cl)c(C)c1`, the Potency entry is “inactive”.

Turning to `NC(=O)c1ccc(N(C(N)=O)c2c(F)cccc2F)nc1-c1ccc(F)cc1F`, the Potency result is “inactive”.

In the next test the test system is UISO. Described as above. The following applies: MCC and control cell lines, CellTiter-Glo viability, 72 h; series mostly up to 46 µM. The method, boiled down: as §1
(In general: ATP-based viability assays read luminescence as a measure of living cells.)
Consider `COc1nccc(-c2c(-c3ccc(F)cc3)ncn2C2CCC(O)CC2)n1` (stereo unspecified), for which the Potency result is “inactive”.

In the case of `CNc1nc(Nc2ccc(C(=O)N3CCOCC3)cc2OC)ncc1Cl`, the Potency result was “inactive”.

Turning to `COc1cc(Nc2nc3ccccc3nc2NS(=O)(=O)c2ccc(NC(=O)c3ccc(C)c(OC)c3)cc2)cc(OC)c1`, the Potency entry is “inactive”.

Turning to `COc1ccc(-c2ccc3ncc4c(c3c2)n(-c2ccc(N3CCNCC3)c(C(F)(F)F)c2)c(=O)n4C)cn1`, the Potency is 0.0235 µM (active).

For `NS(=O)(=O)c1cc(Cl)c(Cl)c(S(N)(=O)=O)c1`, the Potency result is “inactive”.

`CN1C(=O)C(Cc2c[nH]c3ccccc23)NC1=S` (stereo unspecified): the Potency entry is “inactive”.

For the compound `CN1c2ccccc2C(=O)N2CCc3c([nH]c4ccccc34)C21` (stereo unspecified), the Potency result is “inactive”.

Take `CC1CCN(c2cc(N3CCN(C)CC3)ccc2NC(=O)c2cc(C#N)c[nH]2)CC1`: the Potency entry is “inactive”.

Take `COc1ccnc(CS(=O)c2nc3ccc(OC(F)F)cc3[nH]2)c1OC` (stereo unspecified): the Potency entry was “inactive”.

Take `CCOC(=O)[C@H](CCc1ccccc1)N[C@@H](C)C(=O)N1CCCC1C(=O)O` (stereo partly specified): the Potency result was “inactive”.

Turning to `Cc1ccccc1-n1c(Cn2nc(-c3cccc(O)c3)c3c(N)ncnc32)nc2cccc(C)c2c1=O`, the Potency is 10.5 µM (active).

Consider `CC(C)(OCc1nn(Cc2ccccc2)c2ccccc12)C(=O)O`, for which the Potency entry is “inactive”.

`Nc1ccc(-c2ccc3ncc4ccc(=O)n(-c5cccc(C(F)(F)F)c5)c4c3c2)cn1`: the Potency was 0.0332 µM (active).

Turning to `Cc1ccccc1C(C(=O)NC1CCCCC1)N(C(=O)CNc1ccc(C#N)cc1)c1cccc(F)c1` (stereo unspecified), the Potency result was “inactive”.

For `O=c1cc(-c2ccc(O)c(O)c2)oc2cc(O)cc(O)c12`, the Potency entry is “inactive”.

For `COc1nc(C)cnc1NS(=O)(=O)c1cccnc1-c1ccc(-c2nnco2)cc1`, the Potency entry was “inactive”.

`O=C(c1ccc(C(=O)N2CCC(N3CCCC3)CC2)c(Nc2ccccc2)c1)N1CCC(N2CCCC2)CC1`: the Potency result was “inactive”.

As to `CC(C)CNc1ccnc(NCc2csc(-c3ccccc3)n2)n1`, the Potency is 13.2 µM (active).

In the case of `CC1=C(C(=O)Nc2cc3cn[nH]c3cc2F)C(c2ccc(C(F)(F)F)cc2)CC(=O)N1` (stereo unspecified), the Potency entry was “inactive”.

As for `CC(=O)N1CCN(c2ccc(OCc3nn(C)c(C)c3-c3cccc4c(CCCOc5cc(C)c(Cl)c(C)c5)c(C(=O)O)n(Cc5cccnc5)c34)cc2)CC1`, the Potency result is “inactive”.

In the case of `c1ccc(CNc2nc(N3CCOc4ccccc43)nc3c2CCCC3)cc1`, the Potency result was “inactive”.

`Cn1c(=O)c(-c2c(Cl)cccc2Cl)cc2cnc(Nc3cccc(C(=O)O)c3)nc21`: the Potency result was “inactive”.

Turning to `CCN1C[C@H](C)n2c(c(O)c3c(=O)n(Cc4ccc(F)c(Cl)c4)nc(C(=O)NC)c32)C1=O`, the Potency result was “inactive”.

In the case of `COc1ccc(CCC(=O)Nc2nc3ccc(Cl)cc3s2)cc1OC`, the Potency result was “inactive”.

`Cc1cc2c(cc1C1(c3ccc(C(=O)O)cn3)CC1)C(C)(C)CCC2(C)C`: the Potency entry was “inactive”.

As for `O=C(O)CCNc1cc(N2CCc3ccccc3CC2)nc(-c2ccccn2)n1`, the Potency is 14.8 µM (active).

Consider `CN1CCC(COc2cnc(-c3cccc(Cn4nc(-c5cccc(C#N)c5)ccc4=O)c3)nc2)CC1`, for which the Potency result is “inactive”.

Take `C[C@@]1(c2cc(-c3cncnc3)c(F)cc2F)CCSC(N)=N1`: the Potency result was “inactive”.

`C[C@H](c1ccc(F)cc1CCCC(=O)O)N(c1cc(F)ccc1F)S(=O)(=O)c1ccc(Cl)cc1`: the Potency entry was “inactive”.

With `COc1ccc(-c2cc(=O)c3c(O)cc(O[C@@H]4O[C@H](CO[C@@H]5O[C@@H](C)[C@H](O)[C@@H](O)[C@@H]5O)[C@@H](O)[C@H](O)[C@@H]4O)cc3o2)cc1O`, the Potency result was “inactive”.

For `COC(=O)N1CCN(Cc2cccc(NC(=O)Nc3ccc(C)nc3)c2F)CC1`, the Potency entry is “inactive”.

In the case of `Cc1cnc(-c2cc(N3CCN(C(=O)CCS(C)(=O)=O)CC3)ncc2Cl)c(C)c1`, the Potency result was “inactive”.

As to `NC(=O)c1ccc(N(C(N)=O)c2c(F)cccc2F)nc1-c1ccc(F)cc1F`, the Potency entry is “inactive”.
